± gives the standard deviation of the averaged measurements. Whole data set: some 33,000 sequences, median “E-score (rank enrichment, -0.5 to 0.5)” near -0.0043, cut for the highest 2% near 0.24. The entries come from a sample that favours the highest values as a whole.
system: 2Sp-muMax20 (muMax20 with two 2,6-bis(methyl)pyridine Cys staples); test: PBM 8-mer E-score (E-score (rank enrichment, -0.5 to 0.5)); higher = stronger preferential binding
Method: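 Protein binding microarray (universal PBM chip covering all 10-mers in fixed probe flanks) with chemically synthesized human Max(13-93) bHLH-LZ analogs (not full-length Max) bearing noncanonical residues (hArg, Tha, Aib, Nle at 65) and aromatic Cys staples. Read-out per 8-mer (and its reverse complement): E-score (rank-based enrichment, -0.5 to 0.5) and Z-score of median probe intensity.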

| Sequence | PBM 8-mer E-score |
| --- | --- |
| CCGAAACG | -0.122 ± 0.032 |
| CCTGATTA | 0.0465 ± 0.018 |
| CCATTTAC | 0.106 ± 0.12 |
| TTAAATAA | 0.171 ± 0.051 |
| GGGCGGGA | 0.302 ± 0.009 |
| AATATACT | 0.0855 ± 0.0041 |
| CATGTACG | 0.2899 ± 0.0015 |
| AGCACGCG | 0.289 ± 0.0067 |
| GCTGATTA | 0.273 ± 0.011 |
| ACTACTAT | 0.146 ± 0.12 |
| AAGAGACA | 0.252 ± 0.042 |
| CGCGCGTA | 0.176 ± 0.021 |
| CAGCGTCC | -0.107 ± 0.044 |
| GAAATCAA | 0.0712 ± 0.019 |
| CCCACCTC | -0.0411 ± 0.14 |
| AATATTAC | 0.294 ± 0.0036 |
| ACATACAT | 0.252 ± 0.054 |
| CTGTGAAA | -0.00932 ± 0.11 |
| CACGCGTA | 0.175 ± 0.043 |
| AACGTGCC | 0.0275 ± 0.036 |
| TATGCGCA | 0.267 ± 0.026 |
| CGAACCTA | -0.123 ± 0.015 |
| ATACTAAC | 0.245 ± 0.041 |
| AGGTGGTG | -0.104 ± 0.087 |

| Sequence | PBM 8-mer E-score |
| --- | --- |
| ACGCACGC | 0.157 ± 0.12 |
| GATGATTA | 0.103 ± 0.0017 |
| GGGGTGAC | 0.0455 ± 0.096 |
| ACCAGTAC | -0.126 ± 0.045 |
| TGCTGCAA | 0.0638 ± 0.096 |
| CGGGTACA | -0.205 ± 0.03 |
| ACTATACA | 0.236 ± 0.052 |
| ATACCATC | 0.237 ± 0.021 |
| TCACGTAA | -0.0172 ± 0.028 |
| CTGCAACC | -0.145 ± 0.031 |
| CCATTGTA | 0.214 ± 0.022 |
| CCTTTTCA | 0.29 ± 0.03 |
| ACCACGCA | 0.0893 ± 0.0056 |
| CATATATG | 0.308 ± 0.036 |
| ACCATGTA | 0.0783 ± 0.049 |
| GAATTATA | 0.19 ± 0.11 |
| AAACATGA | 0.0601 ± 0.067 |
| ATGTGTTA | 0.197 ± 0.14 |
| GCATTATA | 0.186 ± 0.059 |
| AGTAGGGG | 0.24 ± 0.072 |
| ATTAGTCC | 0.0528 ± 0.12 |
| CTATTCAA | 0.266 ± 0.08 |
| CCATGTTA | 0.155 ± 0.054 |
| AAAATGAA | 0.135 ± 0.0098 |

| Sequence | PBM 8-mer E-score |
| --- | --- |
| CGAGCGAA | 0.0234 ± 0.064 |
| CAAAGGGA | -0.103 ± 0.053 |
| ACGTGCAT | 0.195 ± 0.096 |
| CTCGTCTC | -0.0179 ± 0.03 |
| CTAGGGGA | 0.0989 ± 0.024 |
| CGGCATGC | 0.154 ± 0.053 |
| ATGCAATA | 0.246 ± 0.0094 |
| CCATCGAA | -0.00649 ± 0.052 |
| ATTAATTG | 0.157 ± 0.057 |
| ACTGACTA | -0.00544 ± 0.014 |
| ATTAATCA | 0.259 ± 0.059 |
| AAGTTATA | 0.0392 ± 0.07 |
| AGTGGGTA | 0.166 ± 0.0072 |
| AAACGGTG | -0.0442 ± 0.0089 |
| ATGAAAGA | 0.095 ± 0.12 |
| ATAAAACA | 0.244 ± 0.067 |
| CGGAAGAC | -0.286 ± 0.011 |
| ACCTTGAT | 0.0217 ± 0.046 |
| ATTTATGA | 0.149 ± 0.03 |
| GACATGTA | 0.217 ± 0.066 |
| CCGCCCCC | -0.261 ± 0.11 |
| GGATGACA | -0.0339 ± 0.094 |
| AACAATTG | 0.0804 ± 0.12 |
| ATGCGTCG | -0.0304 ± 0.0076 |

| Sequence | PBM 8-mer E-score |
| --- | --- |
| CAAAGGGG | 0.00961 ± 0.03 |
| AAAGTATA | 0.236 ± 0.03 |
| AACGGCCC | -0.372 ± 0.037 |
| ATCTGTTC | 0.11 ± 0.068 |
| CGGAATTC | -0.121 ± 0.019 |
| ACCGCATG | 0.132 ± 0.074 |
| CAAAATTA | 0.15 ± 0.063 |
| ATTGAAGG | -0.0238 ± 0.14 |
| AAGTTTCG | 0.0139 ± 0.064 |
| AACGCGTC | -0.0413 ± 0.045 |
| CTTCGGAA | -0.0272 ± 0.017 |
| GATTGATA | 0.115 ± 0.015 |
| CTCCATCA | 0.0787 ± 0.11 |
| AACTACAC | 0.257 ± 0.011 |
| GAGGCGCA | 0.0587 ± 0.03 |
| AGTATCAG | 0.0699 ± 0.071 |
| AGTAGAAA | 0.142 ± 0.006 |
| AAATACGT | 0.112 ± 0.06 |
| CAATTGGG | 0.136 ± 0.037 |
| ACTCCCCC | -0.187 ± 0.021 |
| CTTACTAC | 0.122 ± 0.0036 |
| AGCCCGTA | -0.23 ± 0.063 |
| CCTATCCC | 0.0952 ± 0.097 |
| ACGTGTCA | 0.139 ± 0.031 |

| Sequence | PBM 8-mer E-score |
| --- | --- |
| CCACGTAC | 0.0687 ± 0.048 |
| CGGAGTTA | -0.187 ± 0.057 |
| AGCGTTAA | 0.0977 ± 0.058 |
| AATTACCA | 0.171 ± 0.012 |
| GGAATACC | -0.138 ± 0.015 |
| AGACGTGA | 0.0537 ± 0.03 |
| TCCCGCCA | -0.0738 ± 0.002 |
| ATCACTTC | 0.0342 ± 0.00049 |
| ACATAGTA | 0.118 ± 0.076 |
| CGTCCGCA | -0.0773 ± 0.074 |
| ATTCATTG | 0.161 ± 0.087 |
| ACATCATC | 0.047 ± 0.02 |
| TGGCGTAA | 0.0766 ± 0.16 |
| CGGCTCAG | -0.245 ± 0.011 |
| TGGGCCAA | -0.0226 ± 0.046 |
| GAATACGC | 0.0401 ± 0.069 |
| ATACGTAC | 0.185 ± 0.07 |
| AATAATTC | 0.189 ± 0.046 |
| ACTATATA | 0.254 ± 0.018 |
| CTCACGCA | 0.12 ± 0.049 |
| CCCACTTC | 0.00615 ± 0.027 |
| AACATGTC | 0.143 ± 0.038 |
| GCATAATA | 0.2429 ± 0.0015 |
| CTCGCCGC | -0.0225 ± 0.15 |

| Sequence | PBM 8-mer E-score |
| --- | --- |
| CTACAAAA | 0.0122 ± 0.043 |
| AATGAATG | 0.24 ± 0.098 |
| ACGTGCCG | 0.0769 ± 0.0064 |
| ACGTAGAG | -0.0148 ± 0.051 |
| CGAATGCC | -0.0493 ± 0.096 |
| AAAATGAG | 0.267 ± 0.012 |
| GAGTCTAC | -0.125 ± 0.044 |
| CCCATGCG | 0.0929 ± 0.051 |
| ATTTGAAA | 0.168 ± 0.12 |
| AGTATACT | 0.287 ± 0.014 |
| CCTTGACG | -0.0891 ± 0.0072 |
| CTGGCGGC | -0.155 ± 0.055 |
| AATGTGGT | 0.0284 ± 0.063 |
| ATCCCCTA | 0.282 ± 0.019 |
| ATTAATGG | 0.0949 ± 0.013 |
| CGCAGTGA | -0.145 |
| AGAAATCT | 0.0669 ± 0.11 |
| CCATGTGA | 0.268 ± 0.087 |
| AATATTAG | 0.243 ± 0.026 |
| GGCGGACC | -0.233 ± 0.004 |
| GGCAACGA | -0.123 ± 0.0029 |
| CCGTTACC | -0.0555 ± 0.027 |
| ACGTCAGT | -0.191 ± 0.0086 |
| CTTATAAC | 0.0403 ± 0.076 |

Reference: the supplement of paper PMC12636033
